Publication PMC12136788
Over roughly 5,800 sequences, “enrichment r” has its median near 0.68; the highest 2% begin near 11. Only a sample is shown.

T1: UNK ZnF1-6 (called full-length) (human, UniProt Q9C0B0 30-357)
T1 sequence: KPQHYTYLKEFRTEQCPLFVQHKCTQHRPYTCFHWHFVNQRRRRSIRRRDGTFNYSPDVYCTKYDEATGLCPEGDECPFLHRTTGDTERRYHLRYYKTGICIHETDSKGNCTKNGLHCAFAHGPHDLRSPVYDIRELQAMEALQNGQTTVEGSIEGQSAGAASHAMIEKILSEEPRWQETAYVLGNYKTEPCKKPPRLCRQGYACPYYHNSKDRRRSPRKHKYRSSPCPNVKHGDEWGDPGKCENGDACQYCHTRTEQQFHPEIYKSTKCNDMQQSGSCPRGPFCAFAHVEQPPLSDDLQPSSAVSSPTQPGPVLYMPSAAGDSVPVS

B1: ENSG00000143373:stop:overlap|stop_codon|ENSG00000143373|stop_codon|NA|stop_codon (ssRNA)
RNA: GGGAGUUCUACAGUCCGACGAUCACUUCCGCACGCAUGGCAUGGCGUUCAUCAGGGCUCGGCAGGGGGCUGUUGGGGACAACUAGUCUCCAAGGCCUGGGACUGACCAGCCCCUUCCUCUUGGAGCCUGGUUUUCCCUACUGCCAACAGAGGAUUGAGCAUCA
B2: ENSG00000136451:be:win_2201|3pUTR|ENSG00000136451|bound_else_gene|NA|bound_elsewhere_windowed (ssRNA)
RNA: GGGAGUUCUACAGUCCGACGAUCAUUGUGACCUGAUAUUUGGAGAUGUAAAUAUUGCUCAGCAUAUUAAUCCCGAUGGAAUAUAGCAUUGUAGUUGACUUUUUAAAAAAAAAAAAAAUUUAAAAAAAAUCUACAAAUUGUGUUCAACAGAGGAUUGAGCAUCA
B3: chr3:11298707:11298833:+|CDS|ENSG00000197548|unk|total|mutant (ssRNA)
RNA: GGGAGUUCUACAGUCCGACGAUCAUAAUGGCGGCAGCUACGGGGGAUCCUGGACUCUCUAAACUGCAGUUUGCCCCUUUCCGCCGUGCCUUGGAUGUUGGGUUUUGGCAUGAGUUGACCCAGAAGAAGCUGAACGAGUAUCGGCAACAGAGGAUUGAGCAUCA
B4: chrX:15345595:15346132:-|three_prime_utr|ENSG00000165197|control|control|control (ssRNA)
RNA: GGGAGUUCUACAGUCCGACGAUCCAGACCAACCUUCCAUUCACACCAGCUAAGGAGUCCCUGGUUCAUUGAUGGAUGUCUUCUAGCUGCAGAUGCCUCUGCGCACCAAGGAAUGGAGAGGAGGGGACCCAUGUAAUCCUUUUGCAACAGAGGAUUGAGCAUCA
B5: chrX:65741840:65741941:+|3pUTR|ENSG00000147065|msi1|FALSE|unique (ssRNA)
RNA: GGGAGUUCUACAGUCCGACGAUCAAAUUGUUUUUGGAGGGGUUUAUGCUCAAUCCAUGUUCUAUUUCAGUGCCAAUAAAAUUUAGGAAGACUUCACAGUGACUCAAUCGUUCUUUGUGGUAUGAGUGGGUAGCUGUAAGAUAUCAACAGAGGAUUGAGCAUCA
B6: chr10:72011937:72012038:+|3pUTR|ENSG00000122863|msi1|total|mutant (ssRNA)
RNA: GGGAGUUCUACAGUCCGACGAUCCAUACACCGCAGGUGGUCACCGAGUUAUUUUCCAAAAGCUGAGGAACAUAAAGCAAAUUCCGGCUUUUGUCCUUCUGCAAUACAUGCACUUGAAAAUAAACAGAAAAGAGAUGUUUAAUACAACAGAGGAUUGAGCAUCA
B7: chr17:50110931:50111032:+|3pUTR|ENSG00000005882|unk|total|mutant (ssRNA)
RNA: GGGAGUUCUACAGUCCGACGAUCUGUGCCCAGACAUGUGUGCUCAGGGUGGCUUUCUCCCCCGGACCUUCUGUGUAUACCGUCCGUUUUAUAACCCUGAAUGCCCCCACCCUUCCCCUAAGCACACAGGGGUUAAAGCUGUGUCAACAGAGGAUUGAGCAUCA
B8: chr6:132588675:132589686:-|CDS|ENSG00000135569|control|control|control (ssRNA)
RNA: GGGAGUUCUACAGUCCGACGAUCUGCCAAGACCCUGGGCAUUGCUGUGGGCAUAUACCUCUUGUGCUGGCUGCCCUUCACCAUAGACACGAUGGUCGACAGCCUCCUUCACUUUAUCACACCCCCACUGGUCUUUGACAUCUUCAACAGAGGAUUGAGCAUCA
B9: chr2:1632407:1632508:-|3pUTR|ENSG00000130508|msi1|total|mutant (ssRNA)
RNA: GGGAGUUCUACAGUCCGACGAUCUUGGUAAGUGAUUGAUAAAAAUUGGUUGGUGUUUCAUGACAUGUGGACUUCUUUUGAAACCGCAAGUCAAAUGCCGUGACCAAAUUGUGGAAGAGAUUUCUGUCAAACCGGAAAUGUGUACAACAGAGGAUUGAGCAUCA
B10: ENSG00000198589:be:win_3901|CDS|ENSG00000198589|bound_else_gene|NA|bound_elsewhere_windowed (ssRNA)
RNA: GGGAGUUCUACAGUCCGACGAUCUCUACUGUGUUUCGUAUUCCUGAGUUCAACUGGUCUCAGAUGCAUCAACGUUUGCUCACUGAUCUAUUAUUUUCAAUAGAAACAGAUAUACAGAUGUGGAGAAGCCAUUCAACAAAGACACAACAGAGGAUUGAGCAUCA
B11: chr6:21593967:21594078:+|5pUTR|ENSG00000124766|unk|FALSE|bound_elsewhere (ssRNA)
RNA: GGGAGUUCUACAGUCCGACGAUCUUAGUGCCGAUUCCGCCCACAGAGAGUCCUGGAGCCACAGUCUUUUUUGCUUUGCAUUGUAGGAGAGGGACUAAGUGCUAGAGACUAUGUCGCUUUCCUGAGCUACCGAGAGCGCUCGUGCAACAGAGGAUUGAGCAUCA
B12: chr9:88477803:88477904:+|3pUTR|ENSG00000106723|msi1|FALSE|bound_elsewhere (ssRNA)
RNA: GGGAGUUCUACAGUCCGACGAUCGACAAUACAAGACAUGAAUCUAUGUAUAAAAUUUAUCGGCCUUUCUCAUUUACCUGCUCUAGUAUUAUUGUAUUGUGUGUGCGUGCGUGUGUGAUGUCAGGCUGCCACGUAAAACUUCAGCAACAGAGGAUUGAGCAUCA
B13: chr17:68278117:68278284:-|CDS|ENSG00000108932|unk|FALSE|unique (ssRNA)
RNA: GGGAGUUCUACAGUCCGACGAUCGCUUUGUUCCAAAGCCAAUGUGUAUACUGAAGUGCCUGAUGGAGGAUGGGGCUGGGCGGUAGCUGUUUCAUUUUUCUUCGUUGAAGUCUUCACCUACGGCAUCAUCAAGACAUUUGGUGUCAACAGAGGAUUGAGCAUCA
B14: ENSG00000112146:stop:overlap|stop_codon|ENSG00000112146|stop_codon|NA|stop_codon (ssRNA)
RNA: GGGAGUUCUACAGUCCGACGAUCACACCCCCUUGUUCUUCGCCAGAGUAAGGAGCUACACAGCUUUCUCAGAAAGGCCUCUGUAGAGCCUCAAGUCCAGUCCUCUAUCACUUUUGCAUGAAUUAAAGUAUAUAGCGCAAAAGACAACAGAGGAUUGAGCAUCA

These binders were tested against T1, UNK ZnF1-6 (called full-length) (assay: nsRBNS (natural sequence RNA bind-n-seq); RBNS binding buffer (assumed for nsRBNS): 25 mM Tris pH 7.5, 150 mM KCl, 3 mM MgCl2, 0.01% Triton X-100, 500 ug/ml BSA, 20 U/ml SUPERase-In, 4 C; UNK is unkempt and MSI1 is Musashi-1; names of the RNAs are library labels; protein concentration not given here; high values mean tight binding).
Work on B1 yielded a binding signal of 0.569 enrichment R. B2 gave a binding signal of 0.637 enrichment R. Binder B3 has a binding signal of 0.839 enrichment R. B4 was tested, and the binding signal was 0.639 enrichment R. B5 showed a binding signal of 0.698 enrichment R. Binder B6 has a binding signal of 0.34 enrichment R. B7 was tested, and the binding signal was 1.06 enrichment R. For B8, the binding signal was 0.967 enrichment R. B9 showed a binding signal of 0.207 enrichment R. In the case of B10, the binding signal is reported as 0.382 enrichment R. Binder B11 has a binding signal of 0.815 enrichment R. Work on B12 yielded a binding signal of 1.09 enrichment R. B13 showed a binding signal of 0.822 enrichment R. B14 was tested, and the binding signal was 0.367 enrichment R.
